Source: PubChem BioAssay
S1P2 ag – S1P2 receptor agonists, primary screen, cell-based; activation, % at 4.5 µM; S1P2-expressing cell line, agonist reporter read-out; Sphingosine 1-phosphate receptor 2 (Homo sapiens), O95136; 97,000 compounds, 0.46% hits; AID 729, 2007; in the data active = activation above about 16%;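 note: 0% = vehicle low control and 100% = maximal reference agonist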
GALR2 antag – GALR2 antagonists in receptor-expressing cells, primary screen; Galanin receptor type 2 (Homo sapiens), O43603; antagonist mode; inhibition, % at 4 µM; 140,000 compounds, 0.39% hits; AID 828, 2007; in the data active = inhibition above about 27%;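 note: cells stimulated with galanin 1-16 at roughly its EC80; 0% = agonist challenge control and 100% = basal control without agonist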
GALR2 ag – GALR2 receptor agonists, primary screen, cell-based | 140,000 compounds, 0.48% hits | GALR2-expressing cells, agonist activation read-out | Galanin receptor type 2 (Homo sapiens), O43603 | activation, % (test concentration not listed); in the data active = activation above about 5%, passing the limit was not always enough;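 note: 0% = vehicle buffer wells and 100% = reference agonist at full effect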
Smad3 FoxH1 inh – Smad3/FoxH1 peptide binding inhibitors, primary screen, biochemical, TR-FRET. Mothers against decapentaplegic homolog 3 (Homo sapiens), P84022. TR-FRET Smad3/Dy647-FoxH1 peptide binding, europium anti-His. inhibition, % at 25 µM. 88,000 compounds, 0.29% hits;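 active = compounds that reduce the energy-transfer binding signal between the protein and its labelled peptide by more than half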;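 note: 0% = Smad3 plus labelled peptide maximal FRET and 100% = peptide-only background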
Target sequence (P84022 whole entry, looked up): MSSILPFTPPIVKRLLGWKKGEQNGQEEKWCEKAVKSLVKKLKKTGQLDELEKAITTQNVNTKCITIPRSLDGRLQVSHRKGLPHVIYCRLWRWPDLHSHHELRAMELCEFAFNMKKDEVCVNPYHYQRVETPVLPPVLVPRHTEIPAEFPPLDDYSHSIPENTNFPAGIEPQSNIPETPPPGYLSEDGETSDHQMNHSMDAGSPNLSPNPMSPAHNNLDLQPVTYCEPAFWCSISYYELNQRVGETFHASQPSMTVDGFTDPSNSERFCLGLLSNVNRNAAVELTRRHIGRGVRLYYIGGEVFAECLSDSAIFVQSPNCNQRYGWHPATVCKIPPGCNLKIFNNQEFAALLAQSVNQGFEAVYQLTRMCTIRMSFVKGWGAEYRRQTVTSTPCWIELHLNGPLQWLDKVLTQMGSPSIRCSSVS
Calb biofilm kill – clotrimazole potentiators killing Candida biofilms, primary screen, with clotrimazole, Alamar Blue. C. albicans biofilm + clotrimazole. inhibition, % at 6 µM. 85,000 compounds, 0.14% hits. AID 834, 2007;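 active = inhibition above 20%; inactive = inhibition below 20%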;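 note: preformed 24 hr biofilms exposed to compound for 48 hr; 0% = biofilm without compound and 100% = blank killed by clotrimazole plus chlorhexidine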
S1P2 blocker – human S1P2 receptor antagonists, primary screen, cell-based; cell-based S1P2 antagonist assay, inhibition at 5 uM; inhibition, % at 5 µM; 97,000 compounds, 0.21% hits; AID 736, 2007; in the data active = inhibition above about 45%;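 note: CRE beta-lactamase reporter cells expressing human S1P2 stimulated with S1P; 0% = agonist at EC80 alone and 100% = agonist plus reference antagonist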
The depositor's hits bear a star; / = not tested or not shown; ! = not active in a repeat; [ ] = dose if it differs, or a comment. Most compounds without a hit are left out; they make up all but 1.3% or so of the library.

SMILES | S1P2 ag | GALR2 antag | GALR2 ag | Smad3 FoxH1 inh | Calb biofilm kill | S1P2 blocker
O=C(Cn1cnc2c(cnn2-c2ccc(F)cc2)c1=O)N1CCN(c2ccccc2F)CC1 | -5 | 5 | -2 | 8 | 10 | 11
O=C(Nc1ccccc1[N+](=O)[O-])C1=C(O)CCn2c1nc1ccccc12 | 3 | -15 | -1 | 51* | 4 | -20
Cc1ccc(-c2nc(N/N=C/c3ccccc3[N+](=O)[O-])c3ccccc3n2)cc1 | -3 | -4 | -2 | / | / | 9
O=c1[nH]c(Nc2ccccc2)cc2ccccc12 | -2 | 8 | 2 | 58* | 8 | -14
CONc1nc(NC(C)(C)C)nc(OCC#N)n1 | / | 4 | -1 | / | / | /
O=C(NCc1ccoc1)c1ccc(NC(=O)c2ccccc2Cl)cc1 | -12 | 29* | -2 | -4 | 9 | 12
O=C(NC(Nc1ncc(S(=O)(=O)c2ccc([N+](=O)[O-])cc2)s1)(C(F)(F)F)C(F)(F)F)c1ccc(Cl)cc1 | -6 | 16 | -3 | / | / | 47*
C/C(Nc1ccccc1)=C(/C#N)C(N)=O | -5 | 4 | 0 | 96*[fluorescence artefact?] | -4 | 21
Clc1ccccc1N1CCN(c2ncnc3nc[nH]c23)CC1 | / | -3 | 0 | -11 | -1 | /
CCOc1ccc(NS(=O)(=O)c2cc(OCC(N)=O)c(C)cc2Cl)cc1 | / | -6 | 0 | / | / | /
Brc1ccc(CSc2nnc(-c3ccccn3)n2Cc2ccco2)cc1 | -4 | 5 | -1 | 3 | 6 | -4
COc1ccc(-c2cc(N)n(S(=O)(=O)c3c(F)c(F)c(F)c(F)c3F)n2)cc1OC | 6 | 28* | -2 | 4 | 7 | 15
COC(=O)c1cc2c(=O)n3ccccc3nc2n(C(C)C)c1=N | 19* | -4 | 17* | 4 | -1 | -32
CCc1nc(SCc2nc3ccccc3[nH]2)c2oc3ccccc3c2n1 | 36* | -4 | 0 | 9 | 6 | -33
O=c1c2ccccc2[nH]c2ccccc12 | / | 8 | 5.6* | / | / | /
O=C1[C@H]2[C@@H]3c4ccccc4[C@H]([C@H]2C(=O)N1c1ccc(OCc2ccccc2)cc1)[n+]1ccccc13 | / | / | / | 0 | / | /
CCOc1ccc(NC(=O)C(=O)N/N=C\c2ccc(CNS(=O)(=O)c3ccccc3)o2)cc1 | / | 11 | 5.7* | / | / | /
OC1(c2cccc(C(F)(F)F)c2)CCN(c2ncnc3c2[nH]c2ccc(F)cc23)CC1 | -16 | 11 | 0 | -3 | 0 | 49*
CS(=O)(=O)c1nc(-c2cccs2)cc(C(F)(F)F)n1 | -1 | 38* | 2 | -10 | 13 | 29
CCCCN(CCCC)CCCOC(=O)c1ccc(N)cc1 | / | 5 | -1 | 0 | -3 | /
O=C(CCN1CCc2ccccc2CC1)c1ccc2c(c1)OCCO2 | -8 | 7 | -3 | 13 | 16 | 13
NS(=O)(=O)c1ccc(NCc2cnc3ccccc3n2)cc1 | / | / | / | 9 | / | /
O=c1c2c([nH]c3ccccc13)CCCCCC2 | -3 | 4 | -1 | -2 | 3 | 3
Clc1ccc(CSc2ncccn2)cc1 | -6 | -11 | -1 | -11 | -4 | 0
O=S(=O)(c1ccc(Oc2ccc(S(=O)(=O)N3CCOCC3)cc2)cc1)N1CCOCC1 | / | -4 | -1 | 7 | -2 | /
SMILES | S1P2 ag | GALR2 antag | GALR2 ag | Smad3 FoxH1 inh | Calb biofilm kill | S1P2 blocker
O=C(Cn1ncc2c(=O)oc3ccccc3c21)N1CCC(N2CCCCC2)CC1 | / | 6 | -1 | 15 | 5 | /
CCOC(=O)Cn1c(C(F)(F)F)nc2nc(Cl)c(Cl)nc21 | / | / | / | 56* | / | /
COc1ccccc1[C@@H]1C(c2cccc(C)c2)=NN(c2ccccc2)[C@H]1C(=O)N1CCOC1=O | / | 4 | 4 | / | / | /
CNC(=O)COC(=O)/C=C/c1c(C)nn(-c2ccccc2)c1C | / | -3 | -1 | / | / | /
Cc1cccc2sc(NC(=O)CSc3nc4ccccc4o3)nc12 | -6 | -3 | -3 | 7 | 52* | -12
CN1CCN(CCCN2c3ccccc3Sc3ccc(C(F)(F)F)cc32)CC1 | / | 2 | 2 | 70*! | 14 | /
CCCCCCc1cc2cc(C(=O)NC)c(=N)oc2cc1O | 4 | -13 | 4 | / | / | 4
CN(Cc1ccccc1)c1nc(N)c([N+](=O)[O-])c(Nc2cccc(F)c2)n1 | 22* | 1 | -4 | 23 | 2 | -60
Cc1nn(C)c(C)c1CN(C)C(=O)c1cc2n(n1)C(C(F)(F)F)CC(c1cccs1)N2 (configuration not stated) | -4 | -8 | -3 | 54*[fluorescence artefact?] | 11 | 15
Nc1nnnn1/N=C/C(Br)=C/c1ccccc1 | -8 | 30* | -1 | -2 | 4 | 47*
CC(NC(=O)c1ccccc1)c1nc2ccccc2n1Cc1ccccc1F (configuration not stated) | -2 | 5 | -1 | -5 | 2 | 5
CCOC(=O)CS(=O)(=O)c1nc(-c2ccccc2)cc(C(F)(F)F)n1 | -3 | 59* | 7 | 9 | 1 | -8
Cc1ccc(N(C(=O)Cc2c[nH]c3ccccc23)C(C(=O)NC2CCCCC2)c2ccco2)cc1 (configuration not stated) | -10 | -5 | -1 | / | / | -6
Cc1cc(NC(c2cccnc2)c2c(C)[nH]c3ccccc23)no1 (configuration not stated) | / | 18 | -2 | -5 | 27* | /
Cc1[nH]c2ccccc2c1/C=N/Nc1ccc([N+](=O)[O-])cc1 | / | 18 | 1 | / | / | /
CCN1C(=C2C(=O)c3ccccc3C2=O)C=Cc2ccccc21 | -5 | -4 | -1 | 8 | 4 | -14
COC(=O)c1ccc2c(c1)C(C)(C)C(/C=C/c1ccc(O)cc1)=[N+]2C | 6 | 25 | 6.8* | / | / | 37
CC(C)n1nc(C(=O)Oc2cccc(Cl)c2Cl)c2ccccc2c1=O | / | -3 | 0 | / | / | /
COc1ccc2c(CSc3nc4nc(C)cc(C)n4n3)cc(=O)oc2c1 | 17* | -24 | 1 | 6 | 8 | -25
COc1ccc(S(=O)(=O)N2CCC(C(=O)N3CCc4ccccc4C3)CC2)cc1Cl | -9 | 5 | -3 | 6 | 4 | 16
COc1ccc(C(=O)Nc2ccc(-c3ccc(NC(=O)c4ccc(OC)cc4)c(OC)c3)cc2OC)cc1 | / | -2 | 6.2* | / | / | /
COc1ccc(/C=N/NC(=O)c2ccc(COc3ccccc3Cl)o2)c(OC)c1C | / | 0 | 8.0* | / | / | /
CC1(C)S[C@H]2[C@H](NC(=O)C3(N)CCCCC3)C(=O)N2[C@@H]1C(=O)O | / | / | / | 11 | / | /
CCOC(=O)C1(C)/C(=N/Nc2ccccc2Cl)C(=O)C(=O)N1c1ccccc1 (configuration not stated) | -8 | 14 | -2 | -2 | 6 | 10
N=c1c(S(=O)(=O)c2ccc(Cl)cc2)cc2c(=O)n3ccccc3nc2n1CCN1CCOCC1 | / | -1 | 8.3* | 11 | 6 | /
O=C(O)CCCCn1cnc2c(=S)nc[nH]c21 | / | / | / | 52* | / | /
